From PubChem BioAssay (NCI) come the findings set out here.

The panel holds about 83,000 compounds, 20% with a hit somewhere; the sample as a whole holds those more often.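 Percent growth is the endpoint: 0 to 100 indicates growth inhibition (40 means 60% inhibition), 0 means no net growth, and negative values indicate cell death.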 The source made the active and inactive calls. Rule for the calls: active = growth percent below 10; inactive = the rest.

This assay relates to MDA-MB-468 breast. As to the kind of experiment: NCI-60 one-dose screen, 48 h (100 = growth as untreated, 0 = no growth, -100 = all killed). The settings on record: 10 µM unless noted.
Turning to `Cc1cc(S(=O)(=O)/N=C(\N)n2nc(C)c(C)c2C)c(SCc2ccccc2)cc1Cl`, the growth is 66% (inactive).
As to `COC(=O)c1c(C)nc(C)c2c1C(=O)C(Br)=C(NCCN1CCOCC1)C2=O`, the growth is 83.4% (inactive).
The value for `CCCn1ccnc1C(O)c1ccc(OCc2ccccc2)c(OC)c1` (stereo not given) was 90.5% (inactive); that for `Nc1ncnc2c1c(-c1ccc(Oc3ccccc3)cc1)nn2C[C@@H]1SSC[C@H]1O` was -0.15% (active).
The value for `COc1ccc(CC(C)=C(c2ccc(OCCN3CCCC3)cc2)c2ccc(OCCN3CCCC3)cc2)cc1` was -85.2% (active); that for `NC(CCC(=O)NC(CS)C(=O)NCC(=O)O)C(=O)O` (stereo not given) was 102% (inactive); that for `Nc1nc2c(s1)CCc1cn(S(=O)(=O)c3ccccc3)cc1-2` was 83.2% (inactive).
The value for `O=S(=O)(Nc1ccc(Br)cc1)c1ccc(-c2cnc(C3CC3)o2)cc1` was -12.4% (active); that for `O=c1c2cc(-c3ccccc3)sc2nc2sc(-c3ccccc3)nn12` was 101% (inactive); that for `COc1cc(/C=N/N(C)C)ccc1O` was 95.8% (inactive).
For the compound `COC(=O)[C@]12CC[C@@H](C)[C@H](C)[C@@H]1C1=CC[C@@H]3[C@@]4(C)C[C@@H](OC(C)=O)[C@H](O)[C@@](C)(CO)[C@@H]4[C@H](O)C[C@@]3(C)[C@]1(C)CC2`, the growth was -90.6% (active).
The value for `O=C(Nc1nc2ccc([N+](=O)[O-])cc2s1)Nc1ccccc1Br` was 33.2% (inactive).
The value for `COCCOc1cc2ncnc(N3CCN(c4cc(S(C)(=O)=O)c(C)cc4Cl)CC3)c2cc1OCCOC` was 90.2% (inactive); that for `COc1cccc(-n2cc(-c3nc(Nc4cc(C)[nH]n4)c4ccccc4n3)nn2)c1` was 48.1% (inactive).
The value for `CC[N+](CC)(CCCC(C)[N+]1(Cc2ccccc2)C(C)=CC=C1C)Cc1ccccc1` (stereo not given) was -12.8% (active); that for `CC[n+]1c(/C=C/C=C2\N(C)c3ccccc3C2(C)C)sc2ccccc21` was -12.3% (active); that for `Nc1nc(-c2ccccc2Br)nn1-c1nc2ccccc2s1` was 103% (inactive).
In the case of `C=C1CC2(OC1=O)C(=O)N(CCCCCCCN1C(=O)C3(CC(=C)C(=O)O3)c3ccccc31)c1ccccc12` (stereo not given), the growth was -17% (active).
The value for `CCOC(=O)/C(C#N)=C(/C)C1CC1` was 98.3% (inactive); that for `Cc1nc(Nc2ccc(NC(=S)Nc3ccccc3)cc2)c2ccccc2n1` was 109% (inactive); that for `CNC(=O)Cc1nc(-c2cccc(NS(=O)(=O)c3c(F)cccc3F)c2F)c(-c2ccnc(Nc3ccccc3)n2)s1` was 104% (inactive).
The same measure for `O=S(=O)(NCCCNc1cc(-c2cn(-c3ccccc3)nc2-c2cccc(O)c2)ccn1)c1ccccc1`: 4.3% (active).
The value for `COc1ccc(/C=C/c2cc(N3CCOCC3)c3cc(F)c(F)cc3n2)cc1OC` was 14.5% (inactive).
In the case of `CN(C)c1ccc(/C=N/NC(=O)c2cccc3ccccc23)c(Cl)c1`, the growth was -7.38% (active).
The same measure for `CCC(=C(c1ccc(OCCN2CCCCCC2)cc1)c1ccc(OCCN2CCCCCC2)cc1)c1ccc(Cl)cc1`: -83.3% (active); for `O/N=C1\CCC2CCCCC2C1` (stereo not given): 105% (inactive); for `NC1=CC(=O)C(=O)c2ccccc21`: 86.8% (inactive).
The value for `Clc1ccc2c(NC3CCC(N4CCOCC4)CC3)ccnc2c1` (stereo not given) was 9.58% (active); that for `CCN(CC)CCCC(C)NC(=S)N/N=C(\C)c1ccccn1` (stereo not given) was -7.86% (active); that for `CCc1nn2c(-c3cc(OC)c(OC)c(OC)c3)c(-c3cc(OC)c(OC)c(OC)c3)nc2s1` was 49.3% (inactive).
Consider `Cc1c(O)cc(-c2cnc(N/N=C\c3ccc(Cl)cc3)s2)c(O)c1C`, for which the growth is 76% (inactive).
The value for `COc1cc(Nc2ncnc(Nc3ccc4c(n3)NC(=O)C(C)(C)O4)n2)cc(OC)c1OC` was -24.5% (active); that for `COc1ccccc1C(=O)Nc1cccc(-c2cc(=O)c3c(OC)c(OC)c(OC)cc3o2)c1` was 39.2% (inactive).
The same measure for `COc1cccc(Cc2cc(-c3ccccc3)nn(CC(=O)c3ccccc3)c2=O)c1`: 90.6% (inactive).
The value for `O=C(CSc1nnc(-c2cnccn2)n1-c1ccccc1)c1ccc(Cl)cc1` was 97.6% (inactive); that for `COc1cc(/C=C2\C=C(c3ccc(F)cc3)N(Cc3ccccc3)C2=O)cc(OC)c1OC` was 49.9% (inactive).
As to `CN1C(=O)N(C)[C@H]2NC(NN)=N[C@H]21`, the growth was 101% (inactive).
The same measure for `COc1cc2ncnc(-n3ncc4cc(NC(=O)Nc5ccc(Cl)c(C)c5)ccc43)c2cc1OC`: 93.6% (inactive); for `O=C(O)c1ccc(S(=O)(=O)O)cc1`: 103% (inactive); for `Nc1[nH]c(=S)nc2oc(-c3ccccc3)c(-c3ccccc3)c12`: 98.8% (inactive).
